Results from PubChem BioAssay (NCI).
About 83,000 compounds went through this panel and 20% of them were active in at least one assay; those are over-represented in the sample as a whole.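 Growth was measured after 48 h exposure to one concentration of compound in 96-well plates. Values under 10 count as active.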 Unmarked numbers belong to inactive results. Activity calls are given as the source filed them.

Assays:
Test in all cases: NCI-60 one-dose screen, 48 h (100 = growth as untreated, 0 = no growth, -100 = all killed)
Details in all cases: 10 µM unless noted
[1] = test system: HCT-15 colon
[2] = test system: HT29 colon
[3] = test system: SNB-75 CNS
[4] = test system: SNB-19 CNS
[5] = test system: U251 CNS
[6] = test system: PC-3 prostate
[7] = test system: SK-MEL-5 melanoma
[8] = test system: UACC-62 melanoma
[9] = test system: LOX IMVI melanoma
[10] = test system: SK-MEL-28 melanoma
[11] = test system: SK-MEL-2 melanoma
[12] = test system: SN12C renal
[13] = test system: UO-31 renal
[14] = test system: TK-10 renal
[15] = test system: ACHN renal
[16] = test system: CAKI-1 renal
[17] = test system: A498 renal
[18] = test system: MOLT-4 leukemia
[19] = test system: CCRF-CEM leukemia

CCC1CCc2nc3sc(C(=O)Nc4ccccc4F)c(N)c3cc2C1 (stereo unspecified)
growth [1]: 35.3% | growth [2]: 39.5% | growth [3]: 66.1% | growth [4]: 76% | growth [5]: 65.5% | growth [6]: 67.3% | growth [7]: 40.2% | growth [8]: 47.9% | growth [9]: 62.8% | growth [10]: 59.9% | growth [11]: 52.1% | growth [12]: 89.8% | growth [13]: 77.5% | growth [14]: 73.7% | growth [15]: 69.4% | growth [16]: 53.2% | growth [17]: 44.7% | growth [18]: 40%

Cc1ccc(Nc2ncnc3c2sc2ncccc23)cc1
growth [1]: 99.2% | growth [2]: 114% | growth [3]: 82.8% | growth [4]: 103% | growth [5]: 101% | growth [6]: 103% | growth [7]: 97% | growth [8]: 103% | growth [9]: 100% | growth [10]: 104% | growth [11]: 118% | growth [12]: 98.4% | growth [13]: 90.9% | growth [14]: 123% | growth [15]: 99.3% | growth [16]: 104% | growth [17]: 67% | growth [19]: 116% | growth [18]: 51.1%

O=S(=O)(NCCCNc1cc(-c2cn(-c3ccccc3)nc2-c2cccc(O)c2)ccn1)c1ccc(C(F)(F)F)cc1
growth [1]: 5.17% (active) | growth [2]: 2.83% (active) | growth [3]: 31.5% | growth [4]: 51.4% | growth [5]: 36.8% | growth [6]: 13.7% | growth [7]: 8.74% (active) | growth [8]: 27.4% | growth [9]: 27.4% | growth [10]: 21.7% | growth [11]: 72.7% | growth [12]: 50.1% | growth [13]: 24.9% | growth [14]: 77.7% | growth [15]: 31.5% | growth [16]: 34.7% | growth [17]: 57.2% | growth [19]: 30.2% | growth [18]: 16%

C[C@]12CC[C@@H]3c4cc(O)c(O)cc4CC[C@H]3[C@@H]1CC[C@@H]2O
growth [1]: 30% | growth [2]: 96.4% | growth [3]: -14.5% (active) | growth [4]: 66.1% | growth [5]: 35.8% | growth [6]: 58.6% | growth [7]: 26.5% | growth [8]: 33.8% | growth [9]: 40% | growth [10]: 39.6% | growth [11]: -16.8% (active) | growth [12]: 50.7% | growth [13]: 41.4% | growth [14]: 87.5% | growth [15]: 42.9% | growth [16]: 33.3% | growth [17]: 100% | growth [18]: 29.1%

O=[N+]([O-])c1cc(S(=O)(=O)OCC2CO2)ccc1Cl (stereo unspecified)
growth [1]: 93.4% | growth [2]: 49.7% | growth [3]: 89.9% | growth [4]: 110% | growth [5]: 98.9% | growth [6]: 83.7% | growth [7]: 102% | growth [8]: 111% | growth [9]: 39.1% | growth [10]: 90.1% | growth [11]: 88.4% | growth [12]: 103% | growth [13]: 89.7% | growth [14]: 114% | growth [15]: 98.5% | growth [16]: 104% | growth [17]: 121% | growth [19]: 76.7% | growth [18]: 95.3%

CC1Cc2c(N(C)C)ncnc2N(C)c2ccc(Cl)cc21 (stereo unspecified)
growth [1]: 18.8% | growth [2]: 10.8% | growth [3]: -12.4% (active) | growth [4]: 39.1% | growth [5]: 27.3% | growth [6]: 32.9% | growth [7]: 11.1% | growth [8]: 33.2% | growth [9]: 35.8% | growth [10]: 52.4% | growth [11]: 27.3% | growth [12]: 47.9% | growth [13]: 59.4% | growth [14]: 31.8% | growth [15]: 47.1% | growth [16]: 25.1% | growth [17]: -12.5% (active) | growth [19]: 18.1% | growth [18]: 28.2%

Cc1nc2sccn2c1-c1csc(Nc2ccccc2Cl)n1
growth [1]: 34.2% | growth [2]: 15.4% | growth [3]: 56.9% | growth [4]: 65.6% | growth [5]: 42.1% | growth [6]: 53.5% | growth [7]: 11.5% | growth [8]: 46.7% | growth [9]: 45.5% | growth [10]: 65.6% | growth [11]: 33.9% | growth [12]: 57.1% | growth [13]: 42.4% | growth [14]: 61% | growth [15]: 58.9% | growth [16]: 34.6% | growth [17]: 31.5% | growth [19]: 48.6% | growth [18]: 17%

CCC1=C[C@@H]2CN(C1)Cc1c([nH]c3ccccc13)[C@@](C(=O)OC)(c1cc3c(cc1OC)N(C=O)[C@H]1[C@@](O)(C(=O)OC)[C@H](OC(C)=O)[C@]4(CC)[C@@H]5C[C@@H]5CN5CC[C@]31[C@@H]54)C2
growth [1]: 10.3% | growth [2]: -5.12% (active) | growth [3]: 8.7% (active) | growth [4]: 28.3% | growth [5]: 11.8% | growth [6]: 7.43% (active) | growth [7]: -26.9% (active) | growth [8]: 18.5% | growth [9]: 7.6% (active) | growth [10]: 60.9% | growth [11]: 18% | growth [12]: 21.9% | growth [13]: 28.7% | growth [14]: 49.2% | growth [15]: 35.6% | growth [16]: 8.29% (active) | growth [17]: -8.16% (active) | growth [19]: 8.71% (active) | growth [18]: 13.4%

COC(=O)[C@H]1[C@H](OC)[C@@H](OC(=O)/C=C/c2ccncc2)CC2CN3CCc4c([nH]c5cc(OC)ccc45)[C@@H]3C[C@@H]21 (stereo partly specified)
growth [1]: 75.5% | growth [2]: 68.9% | growth [3]: 48.6% | growth [4]: 84.1% | growth [5]: 67.1% | growth [6]: 56% | growth [7]: 89.6% | growth [8]: 43.8% | growth [9]: 50.4% | growth [10]: 94.5% | growth [11]: 103% | growth [12]: 70.2% | growth [13]: 56.9% | growth [14]: 91.6% | growth [15]: 63% | growth [16]: 53.3% | growth [17]: 31.5% | growth [19]: 57.5% | growth [18]: 78.2%

CC(=O)Nc1nc(C(=O)N2N=C(C)/C(=C/c3ccc(Cl)cc3)C2=O)cs1
growth [1]: 100% | growth [2]: 108% | growth [3]: 98.3% | growth [4]: 104% | growth [5]: 101% | growth [6]: 98% | growth [7]: 104% | growth [8]: 111% | growth [9]: 101% | growth [10]: 110% | growth [11]: 90.5% | growth [12]: 105% | growth [13]: 82.4% | growth [14]: 123% | growth [15]: 108% | growth [16]: 100% | growth [17]: 117% | growth [19]: 99.6% | growth [18]: 91.7%

Nc1c(C(=O)Nc2cccc(C(F)(F)F)c2)sc2nc3c(cc12)CCCCC3
growth [1]: 50.5% | growth [2]: 20.6% | growth [3]: -38.2% (active) | growth [4]: 44.8% | growth [5]: -57% (active) | growth [6]: 53% | growth [7]: 0.77% (active) | growth [8]: 12.8% | growth [9]: 8.87% (active) | growth [10]: 20.8% | growth [11]: 39.4% | growth [12]: 2.78% (active) | growth [13]: -39.8% (active) | growth [14]: -16.2% (active) | growth [15]: -67.4% (active) | growth [16]: 16.2% | growth [17]: -21.8% (active) | growth [19]: 61.9% | growth [18]: 83%

CC1=CNNc2c3ncnc-3ncn21
growth [1]: 102% | growth [2]: 104% | growth [3]: 101% | growth [4]: 99.1% | growth [5]: 102% | growth [6]: 99.9% | growth [7]: 99.7% | growth [8]: 98.6% | growth [9]: 106% | growth [10]: 105% | growth [11]: 111% | growth [12]: 105% | growth [13]: 90.6% | growth [14]: 105% | growth [15]: 99.8% | growth [16]: 102% | growth [17]: 95.7% | growth [19]: 96.1% | growth [18]: 91.9%

COc1cc(C(=O)OCCCCCCCCCCC[P+](c2ccccc2)(c2ccccc2)c2ccccc2)ccc1O
growth [1]: 0.0119% (active) | growth [2]: 1.83% (active) | growth [3]: -75.7% (active) | growth [4]: -54.9% (active) | growth [5]: -89.8% (active) | growth [6]: -22.3% (active) | growth [7]: -98.1% (active) | growth [8]: -16% (active) | growth [9]: -97.7% (active) | growth [10]: -66.1% (active) | growth [11]: -32.1% (active) | growth [12]: -70.1% (active) | growth [13]: -8.76% (active) | growth [14]: 8.26% (active) | growth [15]: -1.87% (active) | growth [16]: -73.2% (active) | growth [17]: -0.743% (active) | growth [19]: -32.3% (active) | growth [18]: -50.9% (active)

CCCCCCCCCCCCNC(=S)N/N=C/c1ccc(Cl)c(Cl)c1
growth [1]: 87.2% | growth [2]: 82.2% | growth [3]: 96.8% | growth [4]: 114% | growth [5]: 108% | growth [6]: 107% | growth [7]: 99% | growth [8]: 95.5% | growth [9]: 120% | growth [10]: 104% | growth [11]: 99.8% | growth [12]: 101% | growth [13]: 89.2% | growth [14]: 143% | growth [15]: 94.9% | growth [16]: 101% | growth [17]: 112% | growth [18]: 93.8%

COc1cc(OC)cc(-c2n[nH]nc2-c2ccc3c(c2)OCO3)c1
growth [1]: 25.7% | growth [2]: 1% (active) | growth [3]: -8.14% (active) | growth [4]: 45.1% | growth [5]: 7.92% (active) | growth [6]: 19.4% | growth [7]: 20.2% | growth [8]: 27.5% | growth [9]: 34.4% | growth [10]: 32% | growth [11]: 14.4% | growth [12]: 49.1% | growth [13]: 44.9% | growth [14]: 59.5% | growth [15]: 42.7% | growth [16]: 36.5% | growth [17]: -1.56% (active) | growth [19]: 10.4% | growth [18]: 31.3%

C#CCC1(c2ccc(F)c(F)c2)NS(=O)(=O)c2ccccc21 (stereo unspecified)
growth [1]: 103% | growth [2]: 82.9% | growth [3]: 99.1% | growth [4]: 108% | growth [5]: 96.4% | growth [6]: 91.8% | growth [7]: 103% | growth [8]: 106% | growth [9]: 98% | growth [10]: 121% | growth [11]: 91.2% | growth [12]: 106% | growth [13]: 86.4% | growth [14]: 83.6% | growth [15]: 113% | growth [16]: 94.4% | growth [17]: 109% | growth [19]: 99.2% | growth [18]: 90%
